Assays:
ETS1 [1] = molecular target: T1, ETS1 (UniProt P14921); test: ETS1 binding intensity (PBM fluorescence), ETS1 alone (arbitrary fluorescence units); higher = stronger binding; settings: ETS1 concentration 1 nM; RUNX1 concentration 0 nM
T1 sequence: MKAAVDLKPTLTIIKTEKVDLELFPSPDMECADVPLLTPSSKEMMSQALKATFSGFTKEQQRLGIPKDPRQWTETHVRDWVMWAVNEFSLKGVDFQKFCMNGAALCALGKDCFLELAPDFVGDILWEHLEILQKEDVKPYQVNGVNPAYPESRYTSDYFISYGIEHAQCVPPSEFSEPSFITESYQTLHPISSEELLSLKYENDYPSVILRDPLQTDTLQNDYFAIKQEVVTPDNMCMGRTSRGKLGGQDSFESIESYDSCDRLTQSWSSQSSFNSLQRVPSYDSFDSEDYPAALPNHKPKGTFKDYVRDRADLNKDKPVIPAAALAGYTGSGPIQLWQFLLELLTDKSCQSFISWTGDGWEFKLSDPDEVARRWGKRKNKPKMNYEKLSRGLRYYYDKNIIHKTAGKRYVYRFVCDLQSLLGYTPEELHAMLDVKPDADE

RUNX1 [2] = molecular target: RUNX1 (UniProt Q01196); test: RUNX1 binding intensity (PBM fluorescence), RUNX1 alone (arbitrary fluorescence units); higher = stronger binding; settings: RUNX1 concentration 2 nM; ETS1 concentration 0 nM
Experimental: (§1)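 Cooperative gcPBM on 36-bp genomic probes with neighbouring ETS1 and RUNX1 sites. Recombinant human RUNX1 (2 nM) was incubated alone or with ETS1 (25 nM) and detected with anti-RUNX1 antibody plus Alexa488 secondary. Values are medians over 4 replicate spots; the RUNX1+ETS1 data were normalised to the RUNX1-only data. The probes sit in constant array flanks that are not printed.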

ETS1 [3] = molecular target: T1, ETS1; test: ETS1 binding intensity (PBM fluorescence) in presence of RUNX1, normalised to ETS1-only experiment (arbitrary fluorescence units); higher = stronger binding; settings: ETS1 concentration 1 nM; RUNX1 concentration 25 nM
RUNX1 [4] = molecular target: RUNX1 (UniProt Q01196); test: RUNX1 binding intensity (PBM fluorescence) in presence of ETS1, normalised to RUNX1-only experiment (arbitrary fluorescence units); higher = stronger binding; settings: RUNX1 concentration 2 nM; ETS1 concentration 25 nM
Experimental: as §1
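Wherever RUNX1 binding intensity (PBM fluorescence) in presence of ETS1, normalised to RUNX1-only experiment is given: Full-length recombinant human ETS1 or RUNX1 bound to double-stranded 36-bp genomic probes on microarrays, detected by protein-specific primary antibody and Alexa488 secondary, spot fluorescence as median of four replicate spots.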
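Wherever RUNX1 binding intensity (PBM fluorescence), RUNX1 alone is given: Full-length recombinant human RUNX1 bound to double-stranded 36-bp genomic probes on a high-density microarray, scored as Alexa488 fluorescence per spot via anti-RUNX1 antibody, median of four replicate spots.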

Chain of RUNX1 (Q01196 whole entry): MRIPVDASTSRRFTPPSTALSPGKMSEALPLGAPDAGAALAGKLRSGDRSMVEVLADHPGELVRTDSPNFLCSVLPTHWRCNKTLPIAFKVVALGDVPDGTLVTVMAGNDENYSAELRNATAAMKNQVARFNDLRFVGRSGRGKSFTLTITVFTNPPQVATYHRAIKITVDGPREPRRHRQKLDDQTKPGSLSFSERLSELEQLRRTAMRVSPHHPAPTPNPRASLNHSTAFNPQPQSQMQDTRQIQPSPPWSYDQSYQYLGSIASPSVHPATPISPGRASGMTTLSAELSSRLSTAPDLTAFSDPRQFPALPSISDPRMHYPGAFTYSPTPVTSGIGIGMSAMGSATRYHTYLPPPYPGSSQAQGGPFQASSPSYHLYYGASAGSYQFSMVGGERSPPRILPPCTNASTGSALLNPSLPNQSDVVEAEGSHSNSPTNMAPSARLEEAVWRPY

Sequence | ETS1 binding intensity (ETS1 [1]) | RUNX1 binding intensity (RUNX1 [2]) | ETS1 binding intensity (ETS1 [3]) | RUNX1 binding intensity (RUNX1 [4])
GGCCAACGAGAGCGCTTCCGGCCGCAGCCACGGCGG | 1950 | 735 | 3000 | 1420
GCAGGCGGAGCTTGAGGAAACCGCAGATAAGTTTTT | 463 | 9080 | 2510 | 10200
CCCGCTGTCACTTCCTGCTTCCCTCCCGCACACGTG | 2700 | 1920 | 2310 | 3690
AGCCTGGCCTCGGCAGGATGTGGGTGTAGGTCATGC | 4780 | 732 | 7380 | 999
GGCTCGGCAAACATCCGGCTCCGCGGTGGAACGGGA | 1430 | 785 | 1910 | 1580
GCCTGAGCGGAAACCCGGCGCCACCACAAGATGGCA | 637 | 990 | 2040 | 1200
GTCTTCCTTCCTGAGAATCTTAACCACCAGCTTGCC | 434 | 1350 | 483 | 2050
GGACACAGGCTTCCGCGTTACCGACACCGCGTGGGG | 451 | 837 | 311 | 934
AGCAACAACAAAGGAAGTGGCGGCCGCAGGGGGAGG | 1320 | 795 | 2160 | 909
GCTGACCCGGAAGCGCTCGTGACCACCATCTCCGAC | 1760 | 912 | 2590 | 1370
ACAGATAGTGATATCCTGTGGTCAATTCCCTCCCCT | 949 | 1030 | 951 | 2280
CCCAGGGCAGGAAGGGCCAAACCGCTACTGCCACTG | 882 | 744 | 2080 | 908
CATTTACAGAAAAGGAAACCGCAAGTTTGAGCAAGT | 976 | 25200 | 2150 | 30700
TTACGTTAAGGAGGAAACTCTGTGGTTAAACTGTAG | 597 | 1230 | 2050 | 1810
CCCCCACATCCTGTTTGGTTTGTGGGACACCTCAAC | 2100 | 849 | 2550 | 4080
ACCTCAGGTACCGGAAGACCACAATTCCCAGGAGTC | 2950 | 965 | 4740 | 1740
AGTGGCAGTGCAGGAAGTGGTTTGTCTGGTACAATC | 3750 | 788 | 6800 | 1590
CCCCTCACTTCCCTCAACCCTTCCCACAAACTGGGA | 597 | 1920 | 571 | 2350
AGAAGCTGCAGTCCCGGAAGCGGTTTTAGGGGGCCG | 4220 | 725 | 10100 | 1310
AGCTAGACTACAGGAGGAAACCACAGCCTAAACCAG | 541 | 1250 | 1030 | 1410
TGAGAAAACAGGAAGCGCCCAGTCACCACAGAAAGC | 2910 | 765 | 5290 | 1330

Sequence | ETS1 binding intensity (ETS1 [1]) | RUNX1 binding intensity (RUNX1 [2]) | ETS1 binding intensity (ETS1 [3]) | RUNX1 binding intensity (RUNX1 [4])
GCTCATTTCCTGGCCGCTCCTGGGCTTCGCGGTGAG | 498 | 834 | 716 | 1730
CCACCCACTTCCTGCCCTAGCTAGTGTGGTATTTTT | 1050 | 907 | 1640 | 7970
GCCGTAGCGGAAGAGTGTTCGTGGTCATGTGACGCC | 671 | 718 | 814 | 1160
GAGCGCCCACTTCCTGTTTACCACCCAGCCTCTTCG | 3670 | 1110 | 5330 | 7590
GCGAGGAGACAACTTCCTTTTGTGGTCTGACCCTGG | 638 | 857 | 1590 | 1970
GCAGAAGGATTTCCTGTTTCAGGCAACCACAGCGAC | 1630 | 773 | 2450 | 1510
AAAGGCGGAAGGGGGGCAGGGAACCCACAAAACAGA | 457 | 959 | 610 | 857
TGGGGTGGTGACATGGGATGTGGTTTTGGGGTTGCA | 510 | 974 | 3860 | 1070
TGTCTCATTTCCTGTAGGTAACAGGCACCACAATAG | 1550 | 968 | 1470 | 1780
AGGTTCCGGCGAAAGTGACCGAAAGTAACCGCCGGG | 351 | 670 | 518 | 967
CGGGACACAGGAAGCCGTTGTGGGGCCCCGGGGCCA | 1960 | 711 | 1970 | 982
TCATAAGGAAGTGGAGTGTAGTAACCACAGGCCCCG | 417 | 829 | 1100 | 1340
GACTGCACTTCCTCTGCTTCGAGGTCGGTGGTTAGC | 535 | 874 | 653 | 1450
AAGTGAAGAGCTTCCGCCGGGAGACCGCGGCTGCAG | 592 | 737 | 686 | 1250
GTTTACAGGGGACAGGAAATGTGGGTGAACTCAGCC | 6160 | 745 | 4710 | 975
AAACTCCCCCACTTCCGCCCACAGCCCTCTGGGCTT | 2010 | 984 | 2120 | 3490
ACCATAAGGACCGGAAGCAGAGACCACACTGGTGCT | 7910 | 831 | 12600 | 1440
CTAGCAGGAAACAGACAGACCCAGCCACAGAATCTC | 470 | 919 | 519 | 884
GTGGTCTCTCCCGGAAAAACCACTTCCACCGAGAAC | 932 | 861 | 1440 | 1270
AGCACCCGGAAGTCGGAGCTGCGCACGCACCGCGGG | 2180 | 751 | 1910 | 1210
